# Experimental data as given in PMC7862700, “An all-to-all approach to the identification of sequence-specific readers for epigenetic DNA modifications on cytosine”.
# Legend:
# Assay in all cases: DAPPL (digital affinity profiling via proximity ligation, sequencing); 10 mM Tris-HCl pH 7.5, 50 mM NaCl, 1 mM DTT, 4% glycerol, room temperature, 30 min; GST-TFs on glutathione beads, 16-mer random dsDNA library, 0.1% formaldehyde crosslink after washing; high values mean tight binding
# FLI1 = target: T1, FLI1 (Homo sapiens, UniProt Q01543 1-452); details: protein: recombinant; tags: N-terminal GST; dsDNA, one strand shown
# T1 sequence: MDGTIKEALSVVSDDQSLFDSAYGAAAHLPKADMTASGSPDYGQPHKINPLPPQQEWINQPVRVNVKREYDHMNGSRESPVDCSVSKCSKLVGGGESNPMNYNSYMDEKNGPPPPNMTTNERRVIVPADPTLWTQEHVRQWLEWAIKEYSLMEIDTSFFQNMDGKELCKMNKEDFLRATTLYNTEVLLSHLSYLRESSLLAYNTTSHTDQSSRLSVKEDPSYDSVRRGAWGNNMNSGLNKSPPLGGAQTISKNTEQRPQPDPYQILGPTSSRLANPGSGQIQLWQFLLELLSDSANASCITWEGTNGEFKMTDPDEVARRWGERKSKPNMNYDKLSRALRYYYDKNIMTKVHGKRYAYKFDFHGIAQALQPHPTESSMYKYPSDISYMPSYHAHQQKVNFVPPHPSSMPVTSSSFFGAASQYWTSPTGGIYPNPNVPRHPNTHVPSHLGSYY
# How it was run: (§1)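 Pools of DNA-barcoded human transcription factors, expressed in yeast as GST fusions on glutathione beads and combined with a tag-only sample, were incubated with 200 nmole of a 16-mer random double-stranded DNA library. Incubation took 30 min at room temperature in Tris/NaCl/DTT/glycerol buffer and was followed by washing, 0.1% formaldehyde crosslinking, proximity ligation (BsaI/T4 ligase, 1 h, 37 °C), PCR amplification and sequencing on an Illumina NextSeq500. Binding signal is the ratio of a hexamer's read frequency for a factor to its frequency for the tag-only sample.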
# ELK1 = target: T2, ELK1 (Homo sapiens, UniProt P19419 1-428); details: protein: recombinant; tags: N-terminal GST; dsDNA, one strand shown
# T2 sequence: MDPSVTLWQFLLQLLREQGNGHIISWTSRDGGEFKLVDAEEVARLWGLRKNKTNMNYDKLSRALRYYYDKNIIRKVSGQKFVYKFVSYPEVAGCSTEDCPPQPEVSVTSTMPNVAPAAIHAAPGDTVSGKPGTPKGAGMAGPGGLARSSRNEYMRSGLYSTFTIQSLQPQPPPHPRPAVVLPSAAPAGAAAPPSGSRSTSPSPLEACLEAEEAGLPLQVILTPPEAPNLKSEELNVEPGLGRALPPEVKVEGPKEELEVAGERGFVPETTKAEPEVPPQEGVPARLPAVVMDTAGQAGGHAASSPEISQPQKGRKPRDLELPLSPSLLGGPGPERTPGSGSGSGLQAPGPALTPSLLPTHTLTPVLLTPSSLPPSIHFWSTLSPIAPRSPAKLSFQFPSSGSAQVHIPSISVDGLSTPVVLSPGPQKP
# How it was run: as §1
# GABPA = target: T3, GABPA (Homo sapiens, UniProt Q06546 1-454); details: protein: recombinant; tags: N-terminal GST; dsDNA, one strand shown
# T3 sequence: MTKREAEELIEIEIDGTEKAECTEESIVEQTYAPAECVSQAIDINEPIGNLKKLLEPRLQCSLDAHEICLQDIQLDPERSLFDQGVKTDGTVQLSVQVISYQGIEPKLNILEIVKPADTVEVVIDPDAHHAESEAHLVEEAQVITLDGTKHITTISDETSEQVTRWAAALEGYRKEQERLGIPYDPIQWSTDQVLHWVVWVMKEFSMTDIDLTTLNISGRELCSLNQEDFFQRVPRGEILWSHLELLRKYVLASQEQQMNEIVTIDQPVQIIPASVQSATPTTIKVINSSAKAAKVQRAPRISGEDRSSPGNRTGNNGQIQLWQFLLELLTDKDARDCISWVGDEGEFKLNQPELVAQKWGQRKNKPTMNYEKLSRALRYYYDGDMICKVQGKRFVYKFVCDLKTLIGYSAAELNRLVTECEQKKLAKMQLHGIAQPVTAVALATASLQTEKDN
# How it was run: as §1
# ERG = target: T4, ERG (Homo sapiens, UniProt P11308 1-479); details: protein: recombinant; tags: N-terminal GST; dsDNA, one strand shown
# T4 sequence: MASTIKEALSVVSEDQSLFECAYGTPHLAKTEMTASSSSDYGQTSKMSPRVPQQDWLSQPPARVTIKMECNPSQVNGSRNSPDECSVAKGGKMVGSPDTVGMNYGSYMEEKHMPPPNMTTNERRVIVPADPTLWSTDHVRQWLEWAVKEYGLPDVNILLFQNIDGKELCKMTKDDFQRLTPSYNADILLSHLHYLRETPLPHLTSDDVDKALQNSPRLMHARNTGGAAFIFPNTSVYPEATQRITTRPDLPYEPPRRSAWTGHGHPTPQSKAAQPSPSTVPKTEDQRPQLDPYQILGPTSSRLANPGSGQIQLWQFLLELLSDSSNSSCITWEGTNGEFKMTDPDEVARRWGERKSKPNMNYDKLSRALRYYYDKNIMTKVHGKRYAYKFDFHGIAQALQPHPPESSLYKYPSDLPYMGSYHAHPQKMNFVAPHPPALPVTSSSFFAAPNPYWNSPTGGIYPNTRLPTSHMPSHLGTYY
# How it was run: as §1
# ELF1 = ELF1 (Homo sapiens, UniProt P32519 1-619); details: protein: recombinant; tags: N-terminal GST; dsDNA, one strand shown
# How it was run: as §1
# EHF = target: T5, EHF (Homo sapiens, UniProt Q9NZC4 1-300); details: protein: recombinant; tags: N-terminal GST; dsDNA, one strand shown
# T5 sequence: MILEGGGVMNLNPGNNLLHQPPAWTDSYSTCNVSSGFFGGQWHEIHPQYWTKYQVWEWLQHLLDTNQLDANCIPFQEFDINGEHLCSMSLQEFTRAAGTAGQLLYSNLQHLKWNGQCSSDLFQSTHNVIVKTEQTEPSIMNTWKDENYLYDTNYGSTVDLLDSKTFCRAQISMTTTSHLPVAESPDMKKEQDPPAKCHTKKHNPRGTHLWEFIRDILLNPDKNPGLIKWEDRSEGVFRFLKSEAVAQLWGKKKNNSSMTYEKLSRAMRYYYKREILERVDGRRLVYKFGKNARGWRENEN
# How it was run: as §1
# SPI1 = SPI1 (Homo sapiens, UniProt P17947 1-270); details: protein: recombinant; tags: N-terminal GST; dsDNA, one strand shown
# How it was run: as §1
# SPIB = SPIB (Homo sapiens, UniProt Q01892 1-262); details: protein: recombinant; tags: N-terminal GST; dsDNA, one strand shown
# How it was run: as §1
# ELK3 = target: T6, ELK3 (Homo sapiens, UniProt P41970 1-407); details: protein: recombinant; tags: N-terminal GST; dsDNA, one strand shown
# T6 sequence: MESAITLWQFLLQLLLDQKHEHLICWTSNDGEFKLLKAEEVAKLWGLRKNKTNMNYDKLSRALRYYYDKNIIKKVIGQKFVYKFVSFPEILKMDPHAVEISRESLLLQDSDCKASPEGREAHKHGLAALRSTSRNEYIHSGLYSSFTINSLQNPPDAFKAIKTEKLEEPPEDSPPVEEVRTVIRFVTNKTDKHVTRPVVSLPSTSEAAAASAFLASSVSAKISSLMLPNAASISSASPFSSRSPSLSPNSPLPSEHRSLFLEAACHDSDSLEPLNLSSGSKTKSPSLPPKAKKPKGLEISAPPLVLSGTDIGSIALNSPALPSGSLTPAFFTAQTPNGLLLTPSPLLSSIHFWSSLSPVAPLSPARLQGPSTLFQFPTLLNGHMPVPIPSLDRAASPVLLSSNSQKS
# How it was run: as §1
# FEV = target: T7, FEV (Homo sapiens, UniProt Q99581 1-238); details: protein: recombinant; tags: N-terminal GST; dsDNA, one strand shown
# T7 sequence: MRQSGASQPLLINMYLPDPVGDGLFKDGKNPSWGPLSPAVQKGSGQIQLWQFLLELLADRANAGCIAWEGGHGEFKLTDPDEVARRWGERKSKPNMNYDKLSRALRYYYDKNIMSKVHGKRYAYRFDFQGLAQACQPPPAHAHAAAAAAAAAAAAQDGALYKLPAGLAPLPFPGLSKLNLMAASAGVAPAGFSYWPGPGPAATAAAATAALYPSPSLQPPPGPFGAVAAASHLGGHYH
# How it was run: as §1
# ETV5 = ETV5 (Homo sapiens, UniProt P41161 1-510); details: protein: recombinant; tags: N-terminal GST; dsDNA, one strand shown
# How it was run: as §1
# HSF1 = HSF1 (Homo sapiens, UniProt Q00613 1-529); details: protein: recombinant; tags: N-terminal GST; chain copies: 3; dsDNA, one strand shown
# How it was run: as §1
# SPIC = target: T8, SPIC (Homo sapiens, UniProt Q8N5J4 1-248); details: protein: recombinant; tags: N-terminal GST; dsDNA, one strand shown
# T8 sequence: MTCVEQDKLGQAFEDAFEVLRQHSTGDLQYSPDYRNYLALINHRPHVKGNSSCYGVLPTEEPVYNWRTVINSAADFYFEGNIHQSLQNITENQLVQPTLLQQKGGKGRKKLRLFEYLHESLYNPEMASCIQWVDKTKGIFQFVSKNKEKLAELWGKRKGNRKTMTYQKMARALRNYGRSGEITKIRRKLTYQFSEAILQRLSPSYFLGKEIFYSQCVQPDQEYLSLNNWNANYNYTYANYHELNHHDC
# How it was run: as §1
# ELF4 = ELF4 (Homo sapiens, UniProt Q99607 1-663); details: protein: recombinant; tags: N-terminal GST; dsDNA, one strand shown
# How it was run: as §1
# ELK4 = target: T9, ELK4 (Homo sapiens, UniProt P28324-2 1-405); details: protein: recombinant; tags: N-terminal GST; dsDNA, one strand shown
# T9 sequence: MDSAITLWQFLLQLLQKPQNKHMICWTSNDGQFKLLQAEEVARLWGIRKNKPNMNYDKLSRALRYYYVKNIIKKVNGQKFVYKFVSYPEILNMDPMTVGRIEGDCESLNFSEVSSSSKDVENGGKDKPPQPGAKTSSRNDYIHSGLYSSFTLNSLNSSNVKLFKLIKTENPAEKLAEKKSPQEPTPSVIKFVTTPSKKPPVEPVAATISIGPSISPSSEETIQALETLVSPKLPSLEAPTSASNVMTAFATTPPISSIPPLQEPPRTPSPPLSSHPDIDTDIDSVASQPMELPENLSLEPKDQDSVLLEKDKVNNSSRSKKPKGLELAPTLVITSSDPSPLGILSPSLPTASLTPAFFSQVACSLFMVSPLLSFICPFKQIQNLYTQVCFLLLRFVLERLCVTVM
# How it was run: as §1
# ETV2 = target: T10, ETV2 (Homo sapiens, UniProt O00321 1-342); details: protein: recombinant; tags: N-terminal GST; dsDNA, one strand shown
# T10 sequence: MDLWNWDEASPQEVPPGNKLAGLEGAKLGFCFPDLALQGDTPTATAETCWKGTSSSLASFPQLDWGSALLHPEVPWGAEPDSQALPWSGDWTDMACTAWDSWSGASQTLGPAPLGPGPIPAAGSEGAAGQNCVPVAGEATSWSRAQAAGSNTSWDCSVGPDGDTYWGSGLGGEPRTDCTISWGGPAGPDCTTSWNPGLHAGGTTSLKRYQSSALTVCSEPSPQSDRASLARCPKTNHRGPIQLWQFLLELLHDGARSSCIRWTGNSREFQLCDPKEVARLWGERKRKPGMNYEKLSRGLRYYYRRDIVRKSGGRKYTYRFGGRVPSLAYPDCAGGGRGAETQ
# How it was run: as §1
# ELF3 = target: T11, ELF3 (Homo sapiens, UniProt P78545 1-371); details: protein: recombinant; tags: N-terminal GST; dsDNA, one strand shown
# T11 sequence: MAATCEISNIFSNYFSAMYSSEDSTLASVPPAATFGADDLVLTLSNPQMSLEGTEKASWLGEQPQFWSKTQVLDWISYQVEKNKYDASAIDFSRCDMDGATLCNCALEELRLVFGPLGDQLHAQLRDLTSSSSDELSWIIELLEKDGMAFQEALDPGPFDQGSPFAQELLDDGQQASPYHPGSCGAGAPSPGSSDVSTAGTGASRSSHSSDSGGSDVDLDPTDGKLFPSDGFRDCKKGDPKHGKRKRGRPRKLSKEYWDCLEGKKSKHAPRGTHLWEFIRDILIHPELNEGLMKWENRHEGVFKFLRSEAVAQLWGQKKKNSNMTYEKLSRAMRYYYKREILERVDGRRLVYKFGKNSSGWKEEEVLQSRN
# How it was run: as §1
# CRX = CRX (Homo sapiens, UniProt O43186 1-299); details: protein: recombinant; tags: N-terminal GST; dsDNA, one strand shown
# How it was run: as §1
# ETV1 = ETV1 (Homo sapiens, UniProt P50549 1-477); details: protein: recombinant; tags: N-terminal GST; dsDNA, one strand shown
# How it was run: as §1
# Chain of CRX (O43186 whole entry): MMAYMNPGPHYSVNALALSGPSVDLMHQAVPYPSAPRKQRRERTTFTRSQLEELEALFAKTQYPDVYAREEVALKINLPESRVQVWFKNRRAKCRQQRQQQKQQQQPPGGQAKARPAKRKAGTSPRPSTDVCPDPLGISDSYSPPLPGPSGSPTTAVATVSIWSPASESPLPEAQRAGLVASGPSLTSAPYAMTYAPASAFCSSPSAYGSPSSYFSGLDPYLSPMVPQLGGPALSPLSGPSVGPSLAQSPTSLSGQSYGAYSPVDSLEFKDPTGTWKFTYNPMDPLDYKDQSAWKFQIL
# Chain of SPIB (Q01892 whole entry): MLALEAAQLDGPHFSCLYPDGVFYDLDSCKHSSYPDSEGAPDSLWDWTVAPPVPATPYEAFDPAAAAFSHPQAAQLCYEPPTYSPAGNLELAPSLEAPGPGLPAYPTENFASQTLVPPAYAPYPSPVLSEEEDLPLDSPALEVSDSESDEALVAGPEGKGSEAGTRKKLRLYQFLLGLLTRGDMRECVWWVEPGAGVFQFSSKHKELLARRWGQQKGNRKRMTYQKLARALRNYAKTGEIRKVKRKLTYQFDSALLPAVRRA
# Chain of ETV5 (P41161 whole entry): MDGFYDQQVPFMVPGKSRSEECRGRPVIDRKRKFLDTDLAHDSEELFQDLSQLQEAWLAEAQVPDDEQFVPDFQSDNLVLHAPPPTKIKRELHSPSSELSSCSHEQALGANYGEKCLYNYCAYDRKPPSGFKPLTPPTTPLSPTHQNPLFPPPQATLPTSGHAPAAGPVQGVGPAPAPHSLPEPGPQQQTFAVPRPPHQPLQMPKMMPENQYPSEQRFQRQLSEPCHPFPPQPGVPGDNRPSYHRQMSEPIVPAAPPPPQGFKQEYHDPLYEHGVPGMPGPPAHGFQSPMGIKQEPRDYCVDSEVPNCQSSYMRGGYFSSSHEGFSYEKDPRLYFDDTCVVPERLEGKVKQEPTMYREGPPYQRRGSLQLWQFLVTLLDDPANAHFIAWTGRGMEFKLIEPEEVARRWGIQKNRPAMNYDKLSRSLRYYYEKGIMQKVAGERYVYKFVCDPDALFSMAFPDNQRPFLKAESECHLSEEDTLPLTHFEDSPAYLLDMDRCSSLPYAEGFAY
# Chain of ELF4 (Q99607 whole entry): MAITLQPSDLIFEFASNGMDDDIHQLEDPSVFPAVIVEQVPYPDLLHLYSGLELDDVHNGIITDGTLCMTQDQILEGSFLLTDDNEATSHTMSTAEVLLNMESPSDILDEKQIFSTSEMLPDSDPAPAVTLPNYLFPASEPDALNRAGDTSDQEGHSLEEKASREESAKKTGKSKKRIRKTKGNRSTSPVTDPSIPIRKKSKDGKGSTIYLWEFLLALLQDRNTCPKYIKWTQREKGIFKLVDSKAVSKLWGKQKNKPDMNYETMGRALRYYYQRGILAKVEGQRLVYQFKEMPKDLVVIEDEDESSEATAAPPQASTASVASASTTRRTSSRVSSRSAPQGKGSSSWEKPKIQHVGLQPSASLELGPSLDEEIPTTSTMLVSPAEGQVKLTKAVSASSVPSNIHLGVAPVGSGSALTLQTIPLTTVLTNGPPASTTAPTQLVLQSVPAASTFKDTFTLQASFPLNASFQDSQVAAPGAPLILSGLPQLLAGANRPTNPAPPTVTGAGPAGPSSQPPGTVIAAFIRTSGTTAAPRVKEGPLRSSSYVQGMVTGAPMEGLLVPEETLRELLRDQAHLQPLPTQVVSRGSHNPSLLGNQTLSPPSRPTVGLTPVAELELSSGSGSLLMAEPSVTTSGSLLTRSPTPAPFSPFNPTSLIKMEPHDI
# Chain of ELF1 (P32519 whole entry): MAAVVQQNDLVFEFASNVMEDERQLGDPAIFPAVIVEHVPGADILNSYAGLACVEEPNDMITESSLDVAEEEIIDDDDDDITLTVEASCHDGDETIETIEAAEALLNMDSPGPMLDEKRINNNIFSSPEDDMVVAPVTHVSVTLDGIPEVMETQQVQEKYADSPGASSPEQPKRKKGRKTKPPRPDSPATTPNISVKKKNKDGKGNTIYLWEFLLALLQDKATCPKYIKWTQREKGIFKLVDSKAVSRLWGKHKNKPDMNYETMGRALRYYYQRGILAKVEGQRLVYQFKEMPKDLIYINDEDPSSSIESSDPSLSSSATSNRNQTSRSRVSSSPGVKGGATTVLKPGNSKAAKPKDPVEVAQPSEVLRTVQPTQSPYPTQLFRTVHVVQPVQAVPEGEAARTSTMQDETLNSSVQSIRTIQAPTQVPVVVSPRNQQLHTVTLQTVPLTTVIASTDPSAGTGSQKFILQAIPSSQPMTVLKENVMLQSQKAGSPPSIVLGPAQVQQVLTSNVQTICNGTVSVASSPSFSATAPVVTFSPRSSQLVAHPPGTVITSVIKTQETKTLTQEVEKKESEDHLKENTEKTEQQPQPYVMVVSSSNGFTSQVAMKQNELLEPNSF
# Chain of HSF1 (Q00613 whole entry): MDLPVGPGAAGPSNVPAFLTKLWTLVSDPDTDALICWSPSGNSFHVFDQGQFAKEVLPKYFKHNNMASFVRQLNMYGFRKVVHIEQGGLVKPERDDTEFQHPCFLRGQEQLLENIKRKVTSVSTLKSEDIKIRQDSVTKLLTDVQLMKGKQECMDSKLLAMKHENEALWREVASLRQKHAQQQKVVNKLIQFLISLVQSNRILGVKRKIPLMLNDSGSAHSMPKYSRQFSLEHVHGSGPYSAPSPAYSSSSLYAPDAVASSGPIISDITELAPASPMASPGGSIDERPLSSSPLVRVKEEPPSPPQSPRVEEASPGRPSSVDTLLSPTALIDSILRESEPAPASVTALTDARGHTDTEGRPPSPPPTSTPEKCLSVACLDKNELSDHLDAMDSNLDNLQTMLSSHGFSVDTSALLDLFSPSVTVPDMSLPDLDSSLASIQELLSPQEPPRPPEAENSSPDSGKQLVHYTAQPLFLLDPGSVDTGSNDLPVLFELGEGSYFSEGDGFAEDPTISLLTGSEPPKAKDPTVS
# Chain of ETV1 (P50549 whole entry): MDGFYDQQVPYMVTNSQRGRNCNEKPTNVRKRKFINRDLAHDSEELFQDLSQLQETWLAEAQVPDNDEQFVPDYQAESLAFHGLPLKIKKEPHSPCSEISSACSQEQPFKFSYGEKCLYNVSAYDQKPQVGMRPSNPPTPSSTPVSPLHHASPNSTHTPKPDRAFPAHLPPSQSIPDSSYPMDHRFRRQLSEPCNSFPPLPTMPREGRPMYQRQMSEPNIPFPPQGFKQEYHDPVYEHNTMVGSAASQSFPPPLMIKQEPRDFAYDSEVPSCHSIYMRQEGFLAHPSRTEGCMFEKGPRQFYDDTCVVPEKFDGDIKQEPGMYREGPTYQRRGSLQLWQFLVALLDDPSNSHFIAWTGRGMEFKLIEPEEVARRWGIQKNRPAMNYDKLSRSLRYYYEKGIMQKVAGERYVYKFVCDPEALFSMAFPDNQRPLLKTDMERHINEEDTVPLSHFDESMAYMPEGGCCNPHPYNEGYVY
sequence,measurement,setting,value
TATAAT,binding signal,FLI1,"1.14 fold enrichment (6-mer frequency, TF over GST control)"
same,binding signal,ELK1,"1.24 fold enrichment (6-mer frequency, TF over GST control)"
same,binding signal,GABPA,"1.12 fold enrichment (6-mer frequency, TF over GST control)"
same,binding signal,ERG,"1.07 fold enrichment (6-mer frequency, TF over GST control)"
same,binding signal,ELF1,"1.18 fold enrichment (6-mer frequency, TF over GST control)"
same,binding signal,EHF,"1.18 fold enrichment (6-mer frequency, TF over GST control)"
same,binding signal,SPI1,"1.15 fold enrichment (6-mer frequency, TF over GST control)"
same,binding signal,SPIB,"1.15 fold enrichment (6-mer frequency, TF over GST control)"
same,binding signal,ELK3,"1.22 fold enrichment (6-mer frequency, TF over GST control)"
same,binding signal,FEV,"1.16 fold enrichment (6-mer frequency, TF over GST control)"
same,binding signal,ETV5,"1.17 fold enrichment (6-mer frequency, TF over GST control)"
same,binding signal,HSF1,"1.82 fold enrichment (6-mer frequency, TF over GST control)"
same,binding signal,SPIC,"1.1 fold enrichment (6-mer frequency, TF over GST control)"
same,binding signal,ELF4,"1.13 fold enrichment (6-mer frequency, TF over GST control)"
same,binding signal,ELK4,"1.25 fold enrichment (6-mer frequency, TF over GST control)"
same,binding signal,ETV2,"1.3 fold enrichment (6-mer frequency, TF over GST control)"
same,binding signal,ELF3,"1.27 fold enrichment (6-mer frequency, TF over GST control)"
same,binding signal,CRX,"2.69 fold enrichment (6-mer frequency, TF over GST control)"
same,binding signal,ETV1,"1.15 fold enrichment (6-mer frequency, TF over GST control)"
